Results filed as inconclusive are left out. Activity calls are given as the source filed them. Unless noted, the call rests on the fitted dose curve; in most records, active means well fitted curve in either direction with a large enough effect (not every such curve was filed as active); inconclusive means small, poorly fitted or top-dose-only effect, or another doubt; inactive means flat fitted curve, though single readings scatter.
Experiments:
[1] = AP1 Signaling Pathway (AID 357); conditions: ME-180 AP-1-bla reporter, EGF-induced, beta-lactamase ratio, 5 h; at 17.2 µM (top of the series) unless noted;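 further: ME-180 reporter cells stimulated with EGF at its EC50 level; on the % scale 0 is the no-effect control and ±100 the full control effect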
Summary of the method: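 In this screen, ME-180 cells in Opti-MEM with 0.5% dialyzed FBS received EC50 EGF and compound titrations for 5 h. AP-1 reporter beta-lactamase was detected via CCF4 ratio, giving AC50 for positive and negative modulators.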

[2] = NFAT Signaling Pathway (AID 444); conditions: Jurkat NFAT-bla M1, carbachol, beta-lactamase ratio, 5 h; at 17.2 µM (top of the series) unless noted;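 further: carbachol stimulus at about its EC50 of 1 µM final; on the % scale 0 is the no-effect control and ±100 the full control effect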
Summary of the method: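 Read-out: CCF4 FRET ratio (460 nm/530 nm) after 1 h RT dye loading, used for %activity and AC50 from titration series. Cells: Jurkat NFAT-β-lactamase/M1 line, treated with compound plus 1 uM carbachol for 5 h, 37 °C.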

[3] = Stat Signaling Pathway (AID 446); conditions: ME-180 (cervical carcinoma) SIE beta-lactamase reporter, IL-6 stimulated, 5 h; at 17.2 µM (top of the series) unless noted;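 further: ME-180 cervical cancer cells given 40 pM IL-6 alongside compound; SIE-controlled beta-lactamase reporter measured as 460/530 nm FRET emission ratio; on the % scale 0 is the no-effect control and ±100 the full control effect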
Summary of the method: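 Emission at 460 and 530 nm (excitation 405 nm) reports SIE-controlled beta-lactamase in ME-180 cells. Cells received compound with 40 pM IL-6 for 5 hrs at 37 C; data scaled between 300 pM IL-6 and 125 nM JAK-inhibitor controls.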

[4] = target: Glucocorticoid receptor (Homo sapiens) (UniProt P04150); assay: GR-GFP Redistribution (AID 450;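 active means compounds whose dose series gives a full or clear partial fitted curve of increased nuclear translocation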; further: potency means the concentration at half of the fitted maximal effect)
[5] = target: Glucocorticoid receptor (Homo sapiens) (UniProt P04150); assay: GR-EFC Redistribution (AID 451; calls by dose curve; further: potency means the concentration at half of the fitted maximal effect); conditions: CHO-K1 GR-EFC translocation, beta-gal luminescence, 2 h
Summary of the method: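 Translocation of GR-ED fusion to nuclear EA restores b-gal, read by luminescence after 1 h room-temperature detection. Engineered CHO-K1 biosensor cells, 1,000/well, exposed 2 h at 37 C to titrations up to 46 uM final.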

[6] = target: Mitogen-activated protein kinase 10 (Mus musculus) (UniProt Q61831); assay: JNK3 AlphaScreen Assay (AID 530);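 further: kinase came from lysate of stimulated human HepG2 cells; signal reports phosphorylation of biotinylated GST-cJun 1-79 at Ser73 with 10 µM ATP; on the % scale 0 is the no-effect control and ±100 the full control effect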
Summary of the method: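 Kinase buffer: 20 mM Tris-HCl pH 7.6, 10 mM MgCl2, 1 mM DTT, 0.1 mM Na3VO4, 0.01% Tween-20; ATP 10 uM. Substrate biotin-GST-cJun(1-79), enzyme from activated HepG2 lysates. Detection by Ser73 phospho-antibody AlphaScreen.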

[7] = target: 3',5'-cyclic-AMP phosphodiesterase 4B (Homo sapiens) (UniProt Q07343); assay: qHTS Assay for Inhibitors of PDE-IV (AID 607; active means well fitted activation curve with a large enough effect in the main read-out, with a control signal flat, not every such curve was filed as active; further: % of control where 0% means no effect)
Summary of the method: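 The readout is membrane depolarisation from a cAMP-sensing CNG channel, detected with a potential dye at ex 535/em 590. Cells were HEK293-derived (endogenous PDE-IV) at 1000 cells/well, titrated up to 22.9 uM final.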

[8] = target: Guanine nucleotide-binding protein G(i) subunit alpha-1 (Homo sapiens) (UniProt P63096); assay: qHTS Assay for Inhibitors of RGS12 GoLoco Motif Activity (Green Fluorophore) (AID 879; active means well fitted curve in the direction sought with a large enough effect; an effect the other way counts as inactive or inconclusive;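 further: 0% = labeled peptide with Gαi1 and full inhibition = labeled peptide alone without protein; negative values mean loss of peptide binding seen as reduced polarization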)
Summary of the method: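 A drop in FITC polarization marked displacement of the FITC-tagged RGS12 GoLoco peptide (10 nM) from Gαi1 (50 nM). Compounds were incubated 10 min at room temperature in Tris pH 7.5 buffer containing 150 mM NaCl, 0.1 mM GDP and 0.05% NP40; unlabeled peptide titration served as control.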

[9] = qHTS Assay for Identification of Small Molecule Antagonists for NFkB Signaling Pathway (AID 895; active means well fitted inhibition curve with a large enough effect in the signal ratio, with a control signal flat, not every such curve was filed as active; the % refers to the signal ratio; further: potency means the concentration at half of the fitted maximal effect)
Summary of the method: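 Beta-lactamase reporter read-out (460 and 530 nm emission ratio, 405 nm excitation, 2 hrs substrate loading RT) after 5 hr stimulation with 10 pM TNF alpha in compound-treated NFkB-bla ME-180 cells in low-serum medium.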

[10] = qHTS Assay for Identification of Small Molecule Agonists for Thrombopoietin (TPO) Signaling Pathway (AID 917; active means well fitted curve in the direction sought with a large enough effect; an effect the other way counts as inactive or inconclusive; further: potency means the concentration at half of the fitted maximal effect)
Summary of the method: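 Ba/F3 (mouse) + hTPO receptor + GpIIb-promoter luciferase; IL-3 withdrawn overnight; compound + 26 pM TPO (EC50), 24 hrs, 37 C, 5% CO2; Steadylite luminescence, 10 min RT.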

[11] = target: Muscarinic acetylcholine receptor M1 (Rattus norvegicus) (UniProt P08482); assay: qHTS Assay for Antagonists of Acetylcholine Muscarinic M1 Receptor: Measurement of IP-One Response (AID 944; active means well fitted curve in the direction sought with a large enough effect; an effect the other way counts as inactive or inconclusive; further: nearly all actives have a fitted effect of over 75% in size)
Summary of the method: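 Antagonism was measured as loss of carbachol-driven (EC80) IP1 accumulation in CHO cells carrying rat M1, using a homogeneous IP-One TR-FRET kit read at 620 and 665 nm.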

[12] = target: Pyruvate kinase (Leishmania mexicana) (UniProt Q27686); assay: qHTS Validation Assay for Inhibitors of Leishmania Mexicana Pyruvate Kinase (AID 945; active means well fitted curve in the direction sought with a large enough effect; an effect the other way counts as inactive or inconclusive;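 further: 0% = DMSO only neutral control wells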)
Summary of the method: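 Read-out: luminescence from PKLight stop/detection reagent, data normalized to DMSO. Reaction: 0.2 nM E451W LmPYK, 0.5 mM PEP, 0.1 mM ADP, pH 7.2, 1 h room temperature.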

[13] = target: Pyruvate kinase PKM (Homo sapiens) (UniProt P14618); assay: qHTS Assay for Activators of Human Muscle Pyruvate Kinase (AID 954; active means well fitted curve in the direction sought with a large enough effect, not every such curve was filed as active;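 further: 0% = uninhibited enzyme and -100% = no enzyme or full thiadiazolimine inhibition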)
Summary of the method: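 PKM2, human, >95% pure, 0.1 nM; PEP 0.5 mM (Km), ADP 0.1 mM; 50 mM imidazole pH 7.2, 50 mM KCl, 0.01% Tween 20, 0.05% BSA; 1 h RT; luciferase luminescence readout.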

[14] = target: Alpha-galactosidase A (Homo sapiens) (UniProt P06280); assay: Counterscreen for Glucocerebrosidase Inhibitors: qHTS Assay for Human alpha-Galactosidase at pH 4.5 (AID 992; active means well fitted curve in the direction sought with a large enough effect; an effect the other way counts as inactive or inconclusive; further: 0% is about no effect)
Summary of the method: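 Fluorogenic 4-MU alpha-D-galactoside (80 uM) hydrolysis, 2 nM enzyme, pH 4.5 citrate buffer + 0.005% Tween-20; 20 min RT; NaOH/glycine pH 10 stop; Ex365/Em440. Compounds titrated 0.7 nM–77 uM; Hill-equation AC50.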

[15] = target: alpha-glucosidase (Oryza sativa, rice) (UniProt Q653V4); assay: Counterscreen for Glucocerebrosidase Inhibitors: qHTS Assay for Rice alpha-Glucosidase at pH 5.0 (AID 997; active means well fitted curve in the direction sought with a large enough effect; an effect the other way counts as inactive or inconclusive;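 further: 0% = full activity with enzyme and -100% = basal without enzyme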)
Summary of the method: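 Endpoint fluorogenic assay at pH 5.0: compounds (0.7 nM to 77 uM) titrated against 4 nM rice enzyme and 400 uM 4-MU-alpha-glucoside for 20 min at room temperature; NaOH/glycine stop, read ex 365/em 440 nm, Hill-fitted AC50.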

[16] = target: Muscarinic acetylcholine receptor M1 (Rattus norvegicus) (UniProt P08482); assay: qHTS Assay for Antagonists of Acetylcholine Muscarinic M1 Receptor: Kinetic Measurement of Intracellular Calcium Response (AID 943; active means well fitted curve in the direction sought with a large enough effect; an effect the other way counts as inactive or inconclusive;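 further: Fluo-4 calcium signal as peak divided by basal fluorescence over 4 min; nearly all actives have a fitted effect of over 75% in size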)
Summary of the method: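 Quantitative HTS in CHO-M1 (rat receptor) cells: 10 min compound exposure ahead of 100 nM carbachol, Fluo-4 fluorescence followed 4 min, value expressed as peak-to-basal ratio.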

[17] = target: Cytochrome P450 3A4 (Homo sapiens) (UniProt P08684); assay: qHTS Assay for Activators of Cytochrome P450 3A4 (AID 885; active means well fitted curve in the direction sought with a large enough effect; an effect the other way counts as inactive or inconclusive; further: nearly all actives have a fitted effect of over 65% in size)
Summary of the method: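 Activators are scored by enhanced luminescence from CYP3A4 conversion of luciferin-PPXE (25uM, equal to KM) to luciferin, after 60 min at RT with an NADPH-regenerating system.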

Chain of Alpha-galactosidase A (Homo sapiens) (P06280 whole entry, looked up): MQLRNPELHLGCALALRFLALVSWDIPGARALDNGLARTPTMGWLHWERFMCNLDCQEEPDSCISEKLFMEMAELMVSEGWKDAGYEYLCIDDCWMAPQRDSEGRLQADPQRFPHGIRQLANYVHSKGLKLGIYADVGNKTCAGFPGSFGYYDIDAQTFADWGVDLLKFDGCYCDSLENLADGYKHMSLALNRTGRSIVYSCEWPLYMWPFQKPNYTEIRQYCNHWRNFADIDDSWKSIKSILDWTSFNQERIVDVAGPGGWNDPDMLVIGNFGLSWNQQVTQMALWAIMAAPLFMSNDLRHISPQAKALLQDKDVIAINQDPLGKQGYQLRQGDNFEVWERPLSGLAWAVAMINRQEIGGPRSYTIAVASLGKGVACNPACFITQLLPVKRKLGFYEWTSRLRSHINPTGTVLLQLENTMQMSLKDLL
Chain of Pyruvate kinase (Leishmania mexicana) (Q27686 2-499 E452W): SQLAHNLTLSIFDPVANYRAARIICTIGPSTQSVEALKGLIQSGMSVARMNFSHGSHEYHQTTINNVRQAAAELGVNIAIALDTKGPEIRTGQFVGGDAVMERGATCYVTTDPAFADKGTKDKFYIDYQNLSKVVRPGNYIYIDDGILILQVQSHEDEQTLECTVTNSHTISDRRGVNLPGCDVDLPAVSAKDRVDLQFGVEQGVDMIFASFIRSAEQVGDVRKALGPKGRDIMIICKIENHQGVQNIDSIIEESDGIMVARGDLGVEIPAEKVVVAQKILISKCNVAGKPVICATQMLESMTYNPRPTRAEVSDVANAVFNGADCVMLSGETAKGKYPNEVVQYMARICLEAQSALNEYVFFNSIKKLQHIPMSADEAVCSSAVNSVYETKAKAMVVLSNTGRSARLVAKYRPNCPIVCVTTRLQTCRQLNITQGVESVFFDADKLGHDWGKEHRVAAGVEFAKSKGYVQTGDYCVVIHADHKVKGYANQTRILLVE
Chain of Pyruvate kinase PKM (Homo sapiens) (P14618 whole entry, looked up): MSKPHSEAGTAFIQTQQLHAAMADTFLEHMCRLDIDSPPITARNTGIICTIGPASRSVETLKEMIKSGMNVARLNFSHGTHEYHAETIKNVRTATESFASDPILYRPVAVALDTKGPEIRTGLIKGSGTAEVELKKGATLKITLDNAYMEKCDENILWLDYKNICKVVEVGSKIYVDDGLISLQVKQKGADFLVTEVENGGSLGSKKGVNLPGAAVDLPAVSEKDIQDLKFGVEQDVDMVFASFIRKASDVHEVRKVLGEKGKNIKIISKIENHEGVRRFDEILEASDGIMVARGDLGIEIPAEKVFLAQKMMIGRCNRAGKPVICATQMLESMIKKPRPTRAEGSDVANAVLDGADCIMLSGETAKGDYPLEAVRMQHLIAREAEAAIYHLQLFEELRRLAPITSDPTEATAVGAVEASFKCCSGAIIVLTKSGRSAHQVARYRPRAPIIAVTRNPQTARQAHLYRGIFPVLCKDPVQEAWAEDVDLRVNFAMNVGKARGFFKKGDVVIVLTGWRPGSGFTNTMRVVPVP
Chain of Glucocorticoid receptor (Homo sapiens) (P04150 whole entry, looked up, the tested form may be a part): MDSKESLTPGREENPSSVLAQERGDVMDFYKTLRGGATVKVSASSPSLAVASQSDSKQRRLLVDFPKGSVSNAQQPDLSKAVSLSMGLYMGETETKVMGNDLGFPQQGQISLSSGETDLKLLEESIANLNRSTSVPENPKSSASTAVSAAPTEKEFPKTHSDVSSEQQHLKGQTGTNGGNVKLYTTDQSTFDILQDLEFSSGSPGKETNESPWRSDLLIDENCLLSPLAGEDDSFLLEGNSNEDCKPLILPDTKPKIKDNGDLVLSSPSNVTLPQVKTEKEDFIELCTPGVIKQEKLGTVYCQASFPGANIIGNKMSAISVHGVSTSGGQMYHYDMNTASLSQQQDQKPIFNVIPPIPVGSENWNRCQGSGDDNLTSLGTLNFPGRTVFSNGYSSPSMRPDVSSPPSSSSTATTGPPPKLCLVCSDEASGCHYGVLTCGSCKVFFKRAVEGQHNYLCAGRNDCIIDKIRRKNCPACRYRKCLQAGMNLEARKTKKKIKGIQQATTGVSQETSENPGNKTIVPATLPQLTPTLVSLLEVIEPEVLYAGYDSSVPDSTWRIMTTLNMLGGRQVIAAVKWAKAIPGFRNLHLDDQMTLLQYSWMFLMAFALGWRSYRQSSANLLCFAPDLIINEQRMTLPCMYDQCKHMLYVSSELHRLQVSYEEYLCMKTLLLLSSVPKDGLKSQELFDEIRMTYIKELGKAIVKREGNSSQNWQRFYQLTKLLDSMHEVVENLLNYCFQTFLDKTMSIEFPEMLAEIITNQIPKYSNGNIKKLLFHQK
Chain of Guanine nucleotide-binding protein G(i) subunit alpha-1 (Homo sapiens) (P63096 whole entry, looked up): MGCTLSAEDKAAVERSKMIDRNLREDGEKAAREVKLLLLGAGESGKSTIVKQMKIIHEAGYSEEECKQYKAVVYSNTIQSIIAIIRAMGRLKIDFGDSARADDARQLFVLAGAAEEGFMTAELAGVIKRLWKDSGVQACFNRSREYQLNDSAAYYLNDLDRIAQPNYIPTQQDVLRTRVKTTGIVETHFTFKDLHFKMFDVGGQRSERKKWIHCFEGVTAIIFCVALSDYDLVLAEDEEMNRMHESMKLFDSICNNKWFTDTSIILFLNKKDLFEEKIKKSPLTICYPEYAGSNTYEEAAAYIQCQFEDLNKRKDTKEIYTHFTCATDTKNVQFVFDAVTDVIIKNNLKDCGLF
Chain of Muscarinic acetylcholine receptor M1 (Rattus norvegicus) (P08482 whole entry, looked up): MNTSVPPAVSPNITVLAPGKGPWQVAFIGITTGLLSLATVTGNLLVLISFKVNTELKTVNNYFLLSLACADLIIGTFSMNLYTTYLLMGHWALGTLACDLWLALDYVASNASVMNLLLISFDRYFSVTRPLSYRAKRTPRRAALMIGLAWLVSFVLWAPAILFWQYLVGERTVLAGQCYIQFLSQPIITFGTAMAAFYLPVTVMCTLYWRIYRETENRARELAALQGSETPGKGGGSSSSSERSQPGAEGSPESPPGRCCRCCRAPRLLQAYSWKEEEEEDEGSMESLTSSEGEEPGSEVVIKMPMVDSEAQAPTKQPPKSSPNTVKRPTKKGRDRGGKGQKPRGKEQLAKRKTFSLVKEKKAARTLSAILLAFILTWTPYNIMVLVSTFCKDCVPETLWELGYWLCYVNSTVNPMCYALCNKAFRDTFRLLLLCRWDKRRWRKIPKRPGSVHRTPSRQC
Chain of 3',5'-cyclic-AMP phosphodiesterase 4B (Homo sapiens) (Q07343 whole entry, looked up): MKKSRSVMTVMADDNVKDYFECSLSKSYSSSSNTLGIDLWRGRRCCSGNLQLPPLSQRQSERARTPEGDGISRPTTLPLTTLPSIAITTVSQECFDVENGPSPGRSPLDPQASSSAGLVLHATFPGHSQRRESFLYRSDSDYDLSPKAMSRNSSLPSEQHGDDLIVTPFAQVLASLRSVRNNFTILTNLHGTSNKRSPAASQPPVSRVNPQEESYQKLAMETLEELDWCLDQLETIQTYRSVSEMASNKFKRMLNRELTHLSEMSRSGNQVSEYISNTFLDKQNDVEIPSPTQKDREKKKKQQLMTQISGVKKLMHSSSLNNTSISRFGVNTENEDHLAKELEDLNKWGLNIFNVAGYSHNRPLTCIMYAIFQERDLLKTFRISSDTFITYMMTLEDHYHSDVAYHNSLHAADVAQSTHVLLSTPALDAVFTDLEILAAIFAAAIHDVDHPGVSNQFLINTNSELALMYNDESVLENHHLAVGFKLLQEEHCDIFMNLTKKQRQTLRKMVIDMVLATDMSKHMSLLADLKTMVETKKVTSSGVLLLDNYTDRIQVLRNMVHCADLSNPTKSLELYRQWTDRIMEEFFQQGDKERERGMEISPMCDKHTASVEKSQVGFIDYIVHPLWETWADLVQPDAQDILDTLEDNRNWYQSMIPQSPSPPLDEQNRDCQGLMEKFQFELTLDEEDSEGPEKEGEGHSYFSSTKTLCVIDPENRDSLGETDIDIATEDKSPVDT
Chain of Cytochrome P450 3A4 (Homo sapiens) (P08684 whole entry, looked up): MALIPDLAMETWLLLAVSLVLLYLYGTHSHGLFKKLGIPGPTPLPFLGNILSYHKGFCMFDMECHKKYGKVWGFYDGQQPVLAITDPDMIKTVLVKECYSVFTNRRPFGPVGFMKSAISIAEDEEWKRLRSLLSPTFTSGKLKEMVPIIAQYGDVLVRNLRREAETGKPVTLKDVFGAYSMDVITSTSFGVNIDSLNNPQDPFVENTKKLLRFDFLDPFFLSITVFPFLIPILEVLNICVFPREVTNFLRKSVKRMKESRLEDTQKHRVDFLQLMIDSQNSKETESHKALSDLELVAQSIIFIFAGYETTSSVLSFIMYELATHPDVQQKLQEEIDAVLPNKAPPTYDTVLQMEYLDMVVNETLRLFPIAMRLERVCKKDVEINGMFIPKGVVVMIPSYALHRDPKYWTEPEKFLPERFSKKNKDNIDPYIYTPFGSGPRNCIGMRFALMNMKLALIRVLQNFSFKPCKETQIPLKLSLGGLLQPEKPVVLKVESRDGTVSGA

OC[C@@H]1O[C@@H](n2cnc3c(Nc4ccccc4)ncnc32)[C@@H](O)[C@H]1O
inactive: activity change, negative = inhibition [1] 7.84% [at 38 µM] | activity change, negative = inhibition [2] 0.0847% [at 38 µM] | activity, negative = inhibition [3] -14.3% [at 38 µM] | Potency [4] > 46 µM | Potency [5] > 46 µM | Potency [6] | Potency [7] | outcome [8] | Potency [11] | Potency [12] | outcome [13] | outcome [14] | outcome [15]
active: Potency [9] 2.24 µM | Potency [10] 3.98 µM

N[C@H](Cc1cccc(-c2ccccc2CP(=O)(O)O)c1)C(=O)O
inactive: activity change, negative = inhibition [1] 8.92% [at 38 µM] | activity change, negative = inhibition [2] 12.7% [at 38 µM] | activity, negative = inhibition [3] 1.71% [at 38 µM] | Potency [4] > 46 µM | Potency [5] > 46 µM | Potency [6] | Potency [7] | outcome [8] | Potency [9] | Potency [10] | Potency [11] | Potency [12] | outcome [13] | outcome [14]

O=C(O)[C@@H]1CCCN[C@H]1C(=O)O
inactive: activity change, negative = inhibition [1] 13% [at 38 µM] | activity change, negative = inhibition [2] -7.71% [at 38 µM] | activity, negative = inhibition [3] -12.9% [at 38 µM] | Potency [4] > 46 µM | Potency [5] > 46 µM | Potency [6] | Potency [7] | outcome [8] | Potency [9] | Potency [10] | Potency [16] | Potency [12] | outcome [13] | outcome [14]

C[N+](C)(C)CCN[N@@+]1(C)CCCc2ccccc21
inactive: activity change, negative = inhibition [1] -2.74% [at 7.69 µM] | activity change, negative = inhibition [2] -8.45% [at 7.69 µM] | activity, negative = inhibition [3] 7.61% [at 7.69 µM] | Potency [4] > 46 µM | Potency [5] > 9.22 µM | activity change, negative = inhibition [6] 4.98% [at 11.4 µM] | Potency [7]

O=C(CSc1ncnc2nc[nH]c12)c1ccccc1
inactive: activity change, negative = inhibition [1] -9.01% [at 7.69 µM] | activity change, negative = inhibition [2] 11.7% [at 7.69 µM] | activity, negative = inhibition [3] 1.65% [at 7.69 µM] | Potency [4] > 46 µM | Potency [5] > 9.22 µM | activity change, negative = inhibition [6] -0.309% [at 11.4 µM] | Potency [7]

CCC1=C(C(=O)OC)C(c2cc(OC)ccc2OC)C(C#N)=C(N)O1 (stereo not given)
inactive: activity change, negative = inhibition [1] -1.51% | activity change, negative = inhibition [2] -14.5% | activity, negative = inhibition [3] 4.21% | Potency [4] > 20.6 µM

Cc1c(/C(O)=C2\C(=O)C(=O)N(CCN(C)C)C2c2cccnc2)cnn1-c1ccccc1 (stereo not given)
inactive: activity change, negative = inhibition [1] 1.75% | activity change, negative = inhibition [2] 9.15% | activity, negative = inhibition [3] 0.0911% | Potency [4] > 20.6 µM

NC(=S)c1ccc[n+]([C@@H]2O[C@@H](COP(=O)([O-])OP(=O)(O)OC[C@@H]3O[C@@H](n4cnc5c(N)ncnc54)[C@@H](OP(=O)(O)O)[C@H]3O)[C@@H](O)[C@H]2O)c1
inactive: activity change, negative = inhibition [1] 5.32% [at 38 µM] | activity change, negative = inhibition [2] -7.28% [at 38 µM] | activity, negative = inhibition [3] 1.28% [at 38 µM] | Potency [4] > 46 µM | Potency [5] > 46 µM | Potency [6] | Potency [7] | outcome [8] | Potency [17] | Potency [10] | Potency [11] | Potency [12] | outcome [13] | outcome [14]

O=C(CCN1CCc2ccccc21)c1ccc2c(c1)OCCO2
inactive: activity change, negative = inhibition [1] 7.14% | activity change, negative = inhibition [2] -15.2% | activity, negative = inhibition [3] 2.96% | Potency [4] > 20.6 µM

CN1C[C@H](C(=O)N[C@]2(C)O[C@]3(O)[C@H]4CCCN4C(=O)[C@H](Cc4ccccc4)N3C2=O)C[C@H]2c3cccc4[nH]cc(c34)C[C@@H]21
inactive: activity change, negative = inhibition [1] 1.56% | activity change, negative = inhibition [2] -6.21% | activity, negative = inhibition [3] -7.06% | Potency [4] > 20.6 µM | Potency [5] > 20.6 µM | Potency [6] | Potency [7]

C=CCN(C(=O)CCC(=O)O)C1CC(=O)N(c2ccc(OCCC)cc2)C1=O (stereo not given)
inactive: activity change, negative = inhibition [1] 3.6% | activity change, negative = inhibition [2] -2.1% | activity, negative = inhibition [3] -6.77% | Potency [4] > 20.6 µM

CCCCCOC(=O)Cc1c(C)nc(-c2ccccc2)[nH]c1=O
inactive: activity change, negative = inhibition [1] -3.29% | activity change, negative = inhibition [2] 8.16% | activity, negative = inhibition [3] 4.57% | Potency [4] > 20.6 µM

Cc1nnc(C)n1/N=C/c1cccn1C
inactive: activity change, negative = inhibition [1] 4.24% | activity change, negative = inhibition [2] 13.1% | activity, negative = inhibition [3] -1.54% | Potency [4] > 20.6 µM

O=C1c2ccccc2C(=O)N1c1ncccn1
inactive: activity change, negative = inhibition [1] 6.61% | activity change, negative = inhibition [2] -3.61% | activity, negative = inhibition [3] 9.87% | Potency [4] > 20.6 µM

CCCCCC[C@@H]([C@H](C)O)n1cnc2c(N)ncnc21
inactive: activity change, negative = inhibition [1] -20.5% [at 38 µM] | activity change, negative = inhibition [2] -4.53% [at 38 µM] | activity, negative = inhibition [3] 25.6% [at 38 µM] | Potency [4] > 46 µM | Potency [5] > 46 µM | Potency [6] | Potency [7] | outcome [8] | Potency [10] | Potency [16] | Potency [11] | Potency [12] | outcome [13] | outcome [14]

— PubChem BioAssay (NCATS)
